Screening results (PubChem BioAssay)
Shown are actives, neighbours in structure and some others; about 12% of the full set was active somewhere.
Sfp PPTase inh: qHTS Assay for Inhibitors of Bacillus subtilis Sfp phosphopantetheinyl transferase (PPTase) | AID 1490, 2009 | Biochemical Sfp PPTase activity, qHTS | 3.5% of 310,000 active | Potency, µM, for inactives: largest response in the series, negative = inhibition, hits mostly inhibitors | 4'-phosphopantetheinyl transferase ffp (Bacillus subtilis), Q9F4F7;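 also: the enzyme is Sfp with the accession as filed and its product quenches rhodamine fluorescence; 0% = enzyme reaction without inhibitor and -100% = no enzyme wells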
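Sfp 15 nM + cpd, 15 min RT; start w/ rhodamine-CoA 5 uM, BHQ-2-YbbR 12.5 uM (final); 50 mM Hepes pH 7.6, 10 mM MgCl2, 0.01% NP-40, 0.01% BSA; read 525/598 nm at 0 and 30 min.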
JMJD2A Tudor inh: qHTS Assay for Inhibitors of JMJD2A-Tudor Domain | Potency, µM (highest dose often 114 µM), for the others: at the highest dose activity change, negative = inhibition, most hits filed as inhibitors | 4.4% of 390,000 active | AlphaScreen JMJD2A-Tudor / H3K4me3 peptide binding | Lysine-specific demethylase 4A (Homo sapiens), O75164; also: % is scaled to controls: 0 for no effect and ±100 for the full control effect; nearly all actives have a fitted effect of over 50% in size
G9a block: qHTS Assay for Inhibitors of Histone Lysine Methyltransferase G9a | Potency, µM (top dose mostly 102 µM), without a hit: at the top dose activity, negative = inhibition, usual class: inhibitors | 8.8% of 350,000 active | G9a H3K9 monomethylation, AlphaScreen, 2 h | AID 504332, 2011 | Histone-lysine N-methyltransferase EHMT2 (Homo sapiens), Q96KQ7; also: % is scaled to controls: 0 for no effect and ±100 for the full control effect; nearly all actives have a fitted effect of over 75% in size
Target sequence (Q96KQ7 913-1193 limits assumed): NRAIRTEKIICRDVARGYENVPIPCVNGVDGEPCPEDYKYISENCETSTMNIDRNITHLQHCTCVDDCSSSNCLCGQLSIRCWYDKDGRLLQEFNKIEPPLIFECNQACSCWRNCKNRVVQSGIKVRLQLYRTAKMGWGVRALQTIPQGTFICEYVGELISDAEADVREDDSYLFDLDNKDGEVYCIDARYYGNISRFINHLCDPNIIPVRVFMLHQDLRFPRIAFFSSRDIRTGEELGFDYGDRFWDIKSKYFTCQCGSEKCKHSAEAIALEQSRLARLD
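G9a (20 nM) preincubated 15 min RT with compounds, then 500 nM biotinylated H3K9 peptide and 20 uM SAM added; 2 h RT reaction. Monomethyl-H3K9 product detected by AlphaScreen with anti-H3K9me1 antibody, streptavidin donor and anti-rabbit IgG acceptor beads.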
HP1b binding inh: HTS for Inhibitors of HP1-beta Chromodomain Interactions with Methylated Histone Tails. Chromobox protein homolog 1 (Homo sapiens), P83916. AlphaScreen HP1-beta / biotin-H3K9me3 peptide binding. Potency, µM (series often up to 114 µM), without a hit: at the top dose activity change, negative = inhibition, actives largely listed as inhibitors. 0.56% of 390,000 active. AID 540317, 2011; also: nearly all actives have a fitted effect of over 70% in size
Target sequence (P83916 whole entry, looked up): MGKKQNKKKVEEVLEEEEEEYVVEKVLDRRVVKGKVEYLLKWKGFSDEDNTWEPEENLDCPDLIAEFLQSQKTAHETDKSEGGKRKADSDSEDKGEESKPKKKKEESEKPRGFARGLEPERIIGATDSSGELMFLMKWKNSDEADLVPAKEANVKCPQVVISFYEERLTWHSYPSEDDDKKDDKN
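Compound inhibition of the preformed complex between 50 nM HP1-beta and 50 nM biotinylated H3K9me3 peptide was read by AlphaScreen. Buffer was PBS pH 7.4 with 0.01% Tween-20. Incubations ran 30 min at room temperature, with 10 ug/mL donor/acceptor beads.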
L3MBTL1 block: qHTS Assay for the Inhibitors of L3MBTL1; 0.66% of 230,000 active; Lethal(3)malignant brain tumor-like protein 1 (Homo sapiens), Q9Y468; AlphaScreen L3MBTL1–H3K9me1 peptide binding; Potency, µM (top dose mostly 57.1 µM), for inactives: at the highest dose activity, negative = inhibition, usual class: inhibitors; also: % is scaled to controls: 0 for no effect and ±100 for the full control effect; nearly all actives have a fitted effect of over 60% in size
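First, the protein-peptide complex forms for 30 min at room temperature (L3MBTL1 50 nM, biotinylated H3K9me1 peptide 75 nM). Next, compounds are pin-transferred and incubated 30 min. Finally, AlphaScreen beads are added and read after 30 min.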
BAZ2B block: qHTS Assay for Inhibitors of BAZ2B; Bromodomain adjacent to zinc finger domain protein 2B (Homo sapiens), Q9UIF8; 4.4% of 360,000 active; Potency, µM (doses to about 114 µM), for inactives: at the top dose activity change, negative = inhibition, hits mostly inhibitors; AlphaScreen BAZ2B-H3K14Ac peptide displacement; also: % is scaled to controls: 0 for no effect and ±100 for the full control effect; nearly all actives have a fitted effect of over 60% in size
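Inhibition is scored as reduced AlphaScreen emission. The BAZ2B/b-H3(5-23)K14Ac complex (50 nM each) in PBS pH 7.4, 0.01% Tween-20 meets compound (up to 110 uM) for 30 min at RT before bead addition.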
An asterisk follows results filed as active; ? = inconclusive; / = no result given; [ ] = remark or other dose. Calls follow the shape of the dose curve; as a rule, active = well fitted curve in the direction sought with a large enough effect; inconclusive = small, poorly fitted or top-dose-only effect, or another doubt; inactive = no such curve, though single readings can be large; an effect the other way counts as inactive or inconclusive. Potency is read from the fitted curve at half-maximal effect.

SMILES | Sfp PPTase inh | JMJD2A Tudor inh | G9a block | HP1b binding inh | L3MBTL1 block | BAZ2B block
COc1ccccc1NC(=O)N(Cc1ccco1)Cc1cc2ccc(C)c(C)c2[nH]c1=O | 11% | ? | ? | -10% | -10% | /
Cc1ccc(N2CC(NC(=O)Cc3cccs3)CC2=O)cc1C (stereo not drawn) | / | -13% | 7%[59 µM] | 14% | / | -8%
C=CCOc1cccc(C2/C(=C(/O)c3ccccc3)C(=O)C(=O)N2CCN2CCOCC2)c1 (stereo not drawn) | 13% | 79µM* | ? | 12% | -4% | ?
CCOc1cc(CNCc2ccccn2)cc(Cl)c1OC | 5% | 45µM* | ? | 26% | -14% | 56µM*
COc1cc(OC)c(C2CC(=O)N3CN(C)CSC3=C2C#N)cc1OC (stereo not drawn) | 3.5µM* | 4µM* | 1.3µM* | -24% | 4% | -36%
COc1ccccc1N=Nc1c(O)[nH]c2ccc(Br)cc12 | 7% | 45µM* | -10% | -2% | / | 3%
Cc1cc(/C=C2\SC(=S)NC2=O)c(C)n1C | -8% | 45µM* | 40µM* | -36% | -8% | 45µM*
CN(C)c1ccc(Nc2ncnc3sc4c(c23)CCCC4)cc1 | / | 25µM* | ? | 22µM* | / | 32µM*
COc1ccc(CNC(=O)Cc2c(C)c3cc4c(C)coc4c(C)c3oc2=O)cc1OC | / | -6% | 1%[59 µM] | 29% | / | -30%
Cc1cc(C(C)(C)C)ccc1OCCN1CCCC1 | -13% | 8.9µM* | 32µM* | -56% | / | ?
COc1ccccc1NC(=S)NCc1ccco1 | 56µM* | -23% | ? | 13% | / | -3%
COc1cccc(OCCNc2cc(N3CCOCC3)ccc2[N+](=O)[O-])c1 | 4% | -33% | ? | -13% | -14% | ?
CCN1C(=O)[C@H]2[C@H]3[C@H](O)[C@H](O)C/C(=N/O[C@@H](C)CN4CCCc5nc(C)c(C)cc54)[C@@H]3CC[C@@H]2C1=O | 4% | / | / | / | / | /
CC(C)CNC(=O)C1CCN(Cc2ccc(OCc3ccccc3)cc2)CC1 | -8% | 1.1µM* | ? | ? | 7% | ?
COc1ccc(C(=O)N2CCN(C3CCCCC3)CC2)cc1OC | -22% | 28µM* | 10µM* | ? | 1% | 50µM*
O=C(NNC(=O)c1ccccc1Br)c1ccncc1 | 9% | -4% | -3% | 47% | 5% | 6%
CCC1CCCCN1C(=O)Cn1c(=O)n(CC2CCC(C(=O)NC)CC2)c(=O)c2sccc21 (stereo not drawn) | / | -7% | 10%[59 µM] | 65% | / | 3%
COc1ccccc1NC(=S)NC(=O)Cc1ccccc1 | / | 0% | / | 31% | / | /
COc1cc2c(cc1OC)C(c1cc3cc4c(cc3[nH]c1=O)OCO4)N(C(=O)C1CC1)CC2 (stereo not drawn) | 40µM* | -24% | 10%[59 µM] | 18% | -14% | 7%
CCOC(=O)c1sc(=S)n(-c2ccccc2)c1N | ? | -34% | ? | ? | -5% | 1%
Cn1cccc1/C=C1\SC(=Nc2cccc(O)c2)NC1=O | -20% | ? | / | ? | -17% | 25µM*
C=CCCC/C=C(/C)C(OCc1ccc(OC)cc1)C(CC/C=C(\C)C(N)=O)OC (stereo not drawn) | 11% | / | / | / | / | /
Cc1cc(/C=C(\C#N)C(=O)O)c(C)n1-c1ccc(Br)cc1 | 2% | -14%[11.4 µM] | 71µM* | -19% | / | ?
O=C/C(=C\Nc1ccc(Cl)cn1)c1nc2ccccc2o1 | ? | 13µM* | ? | 7% | -3% | -9%
O=[N+]([O-])c1cccc(-c2nnc3cccc(Cl)n23)c1 | 8% | -22% | -42% | 54% | / | 10%
SMILES | Sfp PPTase inh | JMJD2A Tudor inh | G9a block | HP1b binding inh | L3MBTL1 block | BAZ2B block
CN1CCN(S(=O)(=O)c2cccc([N+](=O)[O-])c2)CC1 | / | -10% | / | 16% | / | /
O=C1/C(=C/c2ccco2)N=C(N2CCCCC2)N1c1ccccc1 | ? | -25% | ? | 0% | -9% | 79µM*
CN(c1ccc(OCC(=O)OCC(=O)Nc2ccccc2)cc1)S(=O)(=O)c1cccs1 | 36% | -25% | 39%[59 µM] | 22% | 22% | -1%
CC1CCN(C(=O)N[C@@H](Cc2ccccc2)C(=O)O)CC1 | 26% | -13% | -6% | 5% | 7% | 20%
O=S(=O)(NCCN1CCOCC1)c1ccc(Cl)c(Cl)c1 | 7% | -2% | ? | 32% | / | 2%
O=C1C(Cl)=C(Nc2ccc(O)cc2)C(=O)c2ccccc21 | -22% | ? | 11µM* | ? | -2% | ?
Cc1ccc(S(=O)(=O)n2nc(-c3ccco3)nc2SCc2ccccc2)cc1 | -5% | -29% | ? | 21% | -3% | ?
O=P(c1ccccc1)(c1ccccc1)C(c1ccccn1)P(=O)(c1ccccc1)c1ccccc1 | 14% | -10% | -33% | 11% | 8% | -3%
CCCn1nnnc1NCc1ccc(N(CC)CC)cc1 | -1% | -26% | 16µM* | 0% | / | ?
COc1cccc(Cn2c(CNC(=O)CCc3ccccc3)nc3cccnc32)c1 | / | -17% | 20%[59 µM] | 14%[57 µM] | / | 2%
COc1ccc(OCC(=O)NCc2n[nH]c(=O)c3ccccc23)cc1 | / | -4% | 9%[0.501 µM] | 42% | -3% | 4%
O=C(N/C(=C/c1ccco1)C(=O)N1CCCCCC1)c1ccccc1 | 0% | -16% | 45µM* | -15% | / | 2%
